For 27 molecules, activation and Potency results are on record in PubChem BioAssay (NCATS).

Test [1] deals with Cellular tumor antigen p53 (Homo sapiens) (UniProt P04637). Kind of test: Primary qHTS for small molecule compounds that upregulate eGFP-tagged delta133p53alpha (in N-terminal) cells. (AID 2060322). Further: nearly all actives have a fitted effect of over 75% in size. Further: potency means the concentration at half of the fitted maximal effect.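 On activation: cells pre-induced with doxycycline then dosed without doxycycline; series mostly up to about 56 µM; 0% = DMSO vehicle and 100% = reference activator.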 Conditions: NCI-H358 eGFP-delta133p53alpha fluorescence, 24 h; activation: active compounds read high. The essentials:
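NCI-H358 cells pre-induced 24 h with 10 ng/ml doxycycline for eGFP-delta133p53alpha, plated dox-free and exposed 24 h at 37C to titrated compounds. Fixed, Hoechst-stained; gated GFP peak intensity by laser scanning cytometry, normalized to DMSO (0%) and 57.5 uM 5-azacytidine (100%).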

For test [2], the target named is Aldehyde dehydrogenase, mitochondrial (Homo sapiens) (UniProt P05091). The test can be described thus: qHTS for Inhibitors of the Aldehyde Dehydrogenase Family (ALDH2) Primary screen (AID 2061308).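 Further: plate controls were vehicle for no effect and reference inhibitor for full effect; nearly all actives have a fitted effect of over 55% in size.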 On the technique in general: Quantitative high-throughput screening tests each substance at several concentrations.
Test [3] deals with Retinaldehyde dehydrogenase 3 (Homo sapiens) (UniProt P47895). Kind of test: qHTS for Inhibitors of the Aldehyde Dehydrogenase Family (ALDH1A3) Primary screen (AID 2061315).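 Further: plate controls were DMSO vehicle for no effect and reference inhibitor for full effect.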

Inconclusive results are not listed. A number with no mark means an inactive call. Calls of active or inactive are those of the source. The call rests on the fitted dose curve; in most records, active means well fitted curve in the direction sought with a large enough effect; inconclusive means small, poorly fitted or top-dose-only effect, or another doubt; inactive means no such curve, though single readings can be large; an effect the other way counts as inactive or inconclusive.

Cellular tumor antigen p53 (Homo sapiens), sequence (P04637 whole entry, looked up): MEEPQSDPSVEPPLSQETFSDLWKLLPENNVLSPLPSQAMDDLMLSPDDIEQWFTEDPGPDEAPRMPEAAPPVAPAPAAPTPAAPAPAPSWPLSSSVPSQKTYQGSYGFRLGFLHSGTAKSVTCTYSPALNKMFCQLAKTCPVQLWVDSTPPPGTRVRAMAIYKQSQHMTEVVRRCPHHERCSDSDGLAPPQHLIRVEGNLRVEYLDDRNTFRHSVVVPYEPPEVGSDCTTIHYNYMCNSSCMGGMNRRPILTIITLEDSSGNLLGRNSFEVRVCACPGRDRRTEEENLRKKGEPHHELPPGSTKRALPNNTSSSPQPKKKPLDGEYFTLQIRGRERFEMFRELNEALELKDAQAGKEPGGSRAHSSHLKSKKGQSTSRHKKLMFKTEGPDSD

As for H-DPPDPDRFYGMM-NH2, the activation in test [1] is -11%. The Potency result in test [2] and in test [3] was “inactive” each time.
As for `CCCOc1ccc(-c2nc(OC)c3ccccc3n2)cc1`, the activation in test [1] was -5.67%. The Potency result in test [2] and in test [3] was “inactive” each time.
With `CC(=O)OC[C@@]12[C@@H](OC(C)=O)C[C@@H](C)[C@](C)([C@@H]3C[C@H]4C=CO[C@H]4O3)[C@H]1CCC[C@]21CO1`, the activation in test [1] was 0%. For the same molecule, the Potency entry in test [2] and in test [3] was “inactive” throughout.
In the case of `CCOc1cn(-c2ccc(F)cc2C)nc1C(=O)Nc1ccc(Oc2ccnc3cc(OC)c(OC)cc23)c(F)c1`, the activation in test [1] is 12.5%. The Potency result in test [2] and in test [3] was “inactive” each time.
Take `C[C@H](Oc1ccc(S(C)(=O)=O)cc1C(=O)N1CCN(c2ncc(C(F)(F)F)cc2F)CC1)C(F)(F)F`: the activation in test [1] is 4.46%. The Potency result in test [2] and in test [3] was “inactive” in each case.
Turning to `CC12CCC3c4ccc(OC5OC(C(=O)O)C(O)C(O)C5O)cc4CCC3C1CCC2O` (stereo unspecified), the activation in test [1] is 11.7%. For the same molecule, the Potency result in test [2] and in test [3] was “inactive” throughout.
`CC(C)=CCc1c(O)cc2oc3cc(C)cc(O)c3c2c1C`: the activation in test [1] is -21.4%. Besides, the Potency entry in test [2] and in test [3] was “inactive” throughout.
As for `CC1OC(=O)C[C@@H]2C(C(=O)O)=CO[C@@H](O[C@H]3O[C@H](CO)[C@@H](O)[C@H](O)[C@H]3O)[C@H]12` (stereo partly specified), in test [1], the activation is -23.2%. The Potency result in test [2] and in test [3] was “inactive” in each case.
As to `C/C(=C\CCC(C(=O)O)C1CCC2(C)C3=C(CCC12C)C1(C)CCC(=O)C(C)(C)C1CC3)C(=O)O` (stereo unspecified), the activation in test [1] is 1.53%. In addition, the Potency result in test [2] and in test [3] was “inactive” in each case.
Regarding `Cc1cc(C(C)Nc2ccccc2C(=O)O)c2nc(N3CCOCC3)cc(=O)n2c1` (stereo unspecified), the activation in test [1] was 14.3%. In addition, the Potency entry in test [2] and in test [3] was “inactive” in each case.
Consider `C[C@]1(O)CC[C@@H]2C(C(=O)O)=CO[C@@H](O[C@@H]3O[C@H](COC(=O)c4ccc(O)cc4)[C@@H](O)[C@H](O)[C@H]3O)[C@@H]21`, for which the activation in test [1] was 0.893%. The Potency result in test [2] and in test [3] was “inactive” in each case.
Consider `CC1=C(c2ccc(NC(=O)c3c(F)cccc3F)cc2)CN(c2nccs2)CC1`, for which the activation in test [1] is 21.7%. Besides, the Potency entry in test [2] and in test [3] was “inactive” in each case.
Take `CC(C)CCC[C@@H](C)[C@H]1CC[C@H]2[C@@H]3CC(=O)[C@H]4C[C@@H](O)CC[C@]4(C)[C@H]3CC[C@]12C`: the activation in test [1] was -7%. The Potency result in test [2] and in test [3] was “inactive” each time.
Regarding `COc1cc(O)cc(C)c1C(=O)O[C@@H]1[C@H](O)[C@@H](CO)O[C@H]1n1ccc(=O)[nH]c1=O`, in test [1], the activation was 11.5%. In addition, the Potency entry in test [2] and in test [3] was “inactive” each time.
As to `CC[N+]1(CC)CCC(=C(c2ccccc2)c2ccccc2)C1C` (stereo unspecified), the activation in test [1] was -5.67%. Besides, the Potency entry in test [2] and in test [3] was “inactive” in each case.
For `C/C(=C\CC[C@H](CO)[C@@H]1CC[C@]2(C)C3=C(CC[C@@]12C)[C@@]1(C)CCC(=O)C(C)(C)C1CC3)C(=O)O` (stereo partly specified), the activation in test [1] is -4.58%. Also, the Potency entry in test [2] and in test [3] was “inactive” in each case.
Take `CCC[C@@H](NC(=O)N1C(=O)C(CC)(CC)[C@@H]1Oc1ccc(C(=O)N2CCN(C)CC2)cc1)c1ccc2c(c1)OCO2`: the activation in test [1] is -10.5%. The Potency entry in test [2] and in test [3] was “inactive” in each case.
Regarding `CC1(C)C[C@H](O)C[C@@]2(C)OC(=O)C=C12`, in test [1], the activation is 19.6%. The Potency result in test [2] and in test [3] was “inactive” throughout.
On to `COc1cc2ncnc(Nc3ccc(F)c(Cl)c3)c2cc1O`, for which the activation in test [1] is 25.7%. For the same molecule, the Potency entry in test [2] and in test [3] was “inactive” each time.
Regarding `CCOCc1cc(OC)c(-c2ccc(C[C@H](NC(=O)c3c(F)cccc3F)C(=O)O)cc2)c(OC)c1`, the activation in test [1] was -5.67%. The Potency result in test [2] and in test [3] was “inactive” in each case.
With `CC(O)C1CCC2C3CCC4CC(OC5OC(C(=O)O)C(O)C(O)C5O)CCC4(C)C3CCC12C` (stereo unspecified), the activation in test [1] was -17%. In addition, the Potency entry in test [2] and in test [3] was “inactive” each time.
For `COc1ncc2cc(C(=O)Nc3cc(C(=O)NCc4cccc(Cl)c4)ccc3Cl)c(=O)[nH]c2n1`, the Potency in test [1] is 2690 nM (active). Besides, the Potency result in test [2] and in test [3] was “inactive” throughout.
In the case of `CC1NC(=O)C(Cc2c[nH]c3ccccc23)NC1=O` (stereo unspecified), the activation in test [1] was -13.7%. Further, the Potency entry in test [2] and in test [3] was “inactive” in each case.
As to `C/C=C/C=C/C(O)=C1/C(=O)[C@]2(C)C(=O)[C@@](C)(O)[C@H]1[C@H]([C@@]1(C)OC(=O)C(C)=C1O)[C@H]2C(=O)CC/C=C/C`, the activation in test [1] is -10.7%. In addition, the Potency result in test [2] and in test [3] was “inactive” in each case.
For `C[C@@H]1CC[C@]2(C(=O)O)CC[C@]3(C)C(=CCC4[C@@]5(C)C[C@@H](O)[C@@H](O)C(C)(C)C5CC[C@]43C)C2[C@]1(C)O` (stereo partly specified), the activation in test [1] is -5.36%. In addition, the Potency entry in test [2] and in test [3] was “inactive” each time.
For the molecule `N#Cc1cc(CN2CCC(Nc3ncnc4sc(Cl)cc34)CC2)ccc1F`, in test [1], the activation was 5%. For the same molecule, the Potency result in test [2] and in test [3] was “inactive” throughout.
As to `CC(C)=CCc1cc(O[C@@H]2O[C@H](CO[C@@H]3OC[C@](O)(CO)[C@H]3O)[C@@H](O)[C@H](O)[C@H]2O)ccc1O`, the activation in test [1] is 22.1%. In addition, the Potency result in test [2] and in test [3] was “inactive” each time.
